Mtb betalactam: beta-lactam sensitization of Mtb H37Rv, H37Rv | M. tuberculosis H37Rv growth with meropenem, percent inhibition | inhibition, % at 25 µM | 330,000 tested, 0.27% active | AID 434955, 2010; call rule not given here;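 further: growth measured after seven days incubation then overnight dye step; 0% = bacteria only wells and 100% = bacteria with antibiotic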
GDH-TPI counter: GDH-TPI coupling enzyme inhibitors, primary screen, artefact control for M. tuberculosis FBA inhibitor project, biochemical, absorbance, full deck; 360,000 tested, 1.2% active; AID 588335, 2011; GDH-TPI coupled enzyme counterscreen, NADH absorbance; inhibition, % at 4.8 µM;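 further: 0% = DMSO wells and 100% = wells lacking the enzyme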
MazF activator: activators of E. coli MazEF toxin-antitoxin RNase, primary screen, biochemical, fluorescence, uHTS. Endoribonuclease toxin MazF (Escherichia coli (strain K12)), P0AE70. FAM/BHQ RNA-DNA oligo cleavage fluorescence, 5 h. activation, % at 20 µM. 350,000 tested, 0.32% active. AID 504720, 2011; in the data active means activation above about 50%
Target sequence (P0AE70 whole entry, looked up): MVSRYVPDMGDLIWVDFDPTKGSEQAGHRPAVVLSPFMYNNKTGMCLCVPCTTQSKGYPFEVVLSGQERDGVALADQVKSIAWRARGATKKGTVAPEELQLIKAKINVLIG
CCHFV vOTU inh: CCHFV vOTU protease inhibitors, primary screen, biochemical, Pep-AMC substrate, fluorescence; inhibition, % at 11.5 µM; Crimean-Congo hemorrhagic fever virus L polyprotein viral ovarian tumor (vOTU) protease …; 370,000 tested, 0.55% active; further: 0% = vehicle wells with enzyme and 100% = no enzyme wells
Mtb FBA inh: Mtb FBA enzyme inhibitors, primary screen, biochemical, fluorescence, strain H37Rv; AID 588726, 2011; inhibition, % at 1 µM; purified M. tuberculosis FBA, fluorescence read-out; 360,000 tested, 2.3% active; in the data active means inhibition above about 27%;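 further: 0% = vehicle and 100% = reference inhibitor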
Target sequence (P9WQA3 whole entry, looked up): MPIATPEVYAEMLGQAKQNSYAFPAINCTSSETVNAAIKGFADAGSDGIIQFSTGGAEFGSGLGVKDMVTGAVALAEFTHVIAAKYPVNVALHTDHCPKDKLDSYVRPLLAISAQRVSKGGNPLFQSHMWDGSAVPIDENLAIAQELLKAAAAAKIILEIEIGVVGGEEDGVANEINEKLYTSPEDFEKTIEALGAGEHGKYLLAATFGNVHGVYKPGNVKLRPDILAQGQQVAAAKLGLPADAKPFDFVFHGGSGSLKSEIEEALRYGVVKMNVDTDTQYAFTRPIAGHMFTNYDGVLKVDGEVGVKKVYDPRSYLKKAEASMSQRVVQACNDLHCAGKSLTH
An asterisk follows results filed as active; u = inconclusive; x = not tested or not shown; + = active, no number. The list is not random: actives were taken first. Their share in the collection is about 4%. Unless noted, no stated cut-off is given here; in the data, active means inhibition above about 30%; inactive means the rest.

SMILES | Mtb betalactam | GDH-TPI counter | MazF activator | CCHFV vOTU inh | Mtb FBA inh
Cc1ccc(OCc2nc(C#N)c(N3CCN(Cc4ccccc4)CC3)o2)cc1 | -3 | 3 | 2 | 5 | 2
Cc1cc(N2CCNC[C@@H]2C)ccc1N1CCN(Cc2ccccc2)[C@H](C)C1 | x | x | x | -13 | x
CCCN(CCC)CCCNC(=O)c1cc2cc3ccc(OC)cc3nc2o1 | 2 | 32* | 0 | -260 | +
CCCc1nc2ccc(C(=O)OC)cn2c1Cc1ccccc1OC | x | x | x | 0 | x
N#C/C(=C/c1ccc(-c2ccccc2[N+](=O)[O-])o1)C(N)=O | -2 | 21 | 54* | -4 | -1
COc1ccc(CNCc2c(O)c(Cl)cc3c(C)c(C)c(=O)oc23)c(OC)c1 | -7 | 18 | -1 | -371 | +
CN(C)S(=O)(=O)c1cccc(NC(=O)c2cc3c(=O)n4ccccc4nc3s2)c1 | -6 | 10 | 16 | -10 | 5
[C-]#[N+][C@]12C(=O)[C@H](C=C(Cl)[C@@]1(C)C=C)C(C)(C)[C@H]1C(=O)N(C)c3cccc2c31 | x | x | x | 7 | x
COc1ccc(S[C@]2(C(=O)N3CCOCC3)CC(=O)N(c3ccc(Cl)cc3)[C@@H]2c2ccc(OC)cc2)cc1 | x | x | x | 12 | x
Cc1nc(CC(=O)c2ccc(O)cc2O)cs1 | -22 | 33* | 2 | 12 | -1
COc1cccc(NC(=O)c2ccc(-c3ccc([N+](=O)[O-])cc3)o2)c1 | 0 | 15 | 276* | 6 | -3
Cc1nc2c(C)cccc2c2c1CCN2c1ccccc1F | -6 | 10 | 8 | -179 | 113*
NNS(=O)(=O)c1ccc(Sc2ccccn2)c([N+](=O)[O-])c1 | 1 | -2 | 220* | 12 | -1
C/C(=N\N(C)C)C1=C(O)c2ccccc2C1=O | 2 | 4 | 3 | 0 | -1
Cc1ccc(S(=O)(=O)N(C)C)cc1NC(=O)COC(=O)/C=C/c1ccc(F)cc1 | -11 | -4 | 8 | 26 | -1
Cc1ccc(S(=O)(=O)NC(C)CCc2ccccc2)cc1 (centres undefined) | -3 | -1 | 0 | 31* | -4
O=C(CSc1nnc(-c2cccc(Cl)c2)n1Cc1ccco1)c1ccc(F)cc1 | x | x | x | 0 | x
Cc1ccc(N=Cc2ccc(O)cc2O)cc1F | -8 | 14 | 194* | 6 | 4
COCCNC(=O)c1ccc2c3n(nc2c1)-c1ccc(C)cc1CO3 | 8 | 27 | 5 | -20 | 49*
O=C(Nc1ccc(Cl)cc1)NC1CCCCNC1=O (centres undefined) | 2 | 6 | 7 | -16 | -3
Nc1ccc(-c2nc3c(Cl)c(N)ccc3[nH]2)cc1 | u | 38* | 12 | -286 | +
CCn1c(COc2ccc(C)cc2)nnc1SCc1cccc(C(F)(F)F)c1 | x | x | x | 29 | x
COc1ccc(C2CC(=O)C(c3ccc(C)cc3)=CN2Cc2ccccc2)cc1 (centres undefined) | x | x | x | 4 | x
COc1ccc(/C=N/Nc2cc(C)nc(-n3nc(C)cc3C)n2)c(OC)c1 | 98 | 37* | -4 | 7 | 0
CN(CCO)c1ccc(C=NNc2ccc([N+](=O)[O-])cc2S(=O)(=O)Nc2ccccc2C(=O)O)cc1 | 3 | 33* | -11 | 19 | -19
SMILES | Mtb betalactam | GDH-TPI counter | MazF activator | CCHFV vOTU inh | Mtb FBA inh
CCCOc1ccccc1C1NC(=O)NC(C)=C1C(=O)OCCOCC (centres undefined) | -11 | -4 | 1 | 8 | -2
CCCN1CCCc2cc(CN(CCCN3CCOCC3)C(=O)Nc3ccc(OCC)cc3)ccc21 | -6 | 15 | 10 | -9 | 3
O=C(OC12CCCN(C1)/C(=C/c1ccccc1)C2)c1ccccc1 (centres undefined) | x | x | x | 3 | x
Cc1ccc(C)c(-c2nc3ccc(N)cc3[nH]2)c1 | -2 | -2 | 2 | -100 | 189*
CCOC(=O)CC[C@@H]1CC[C@]2(CCCN(C(=O)c3cccnc3)C2)O1 | x | x | x | 5 | x
Cc1cccn2c(=O)c3cc(C(=O)NCc4ccco4)c(=N)n(CCOCCO)c3nc12 | 4 | 16 | -117 | x | +
O=C(Nc1nc2cc3c(cc2s1)OCO3)c1ccco1 | x | 35* | -5 | -1 | 1
O=C(NCCc1ccccn1)c1ccc2c(c1)ncn2C1CCCCC1 | x | x | x | 4 | x
Cc1cn2c(=O)c3ncn(C4OC(CO)C(O)C4O)c3n(C)c2n1 (centres undefined) | x | x | x | -5 | x
COc1cc(OC)cc(-c2c(-c3ccc(C(C)=O)cc3)c3cc(-c4cccc5[nH]ccc45)ccc3n2C)c1 | -7 | 36* | -7 | -11 | 13
COc1ccc(/C=N/Nc2cc(C)nc(N)n2)cc1 | 9 | 35* | 4 | 1 | -1
COC(=O)c1cc(C(=O)c2cc(Cl)ccc2O)coc1=N | -3 | 4 | -5 | 5 | 2
CCN(C)c1nc(C)nc2c1nnn2Cc1ccccc1 | x | x | x | -3 | x
COc1ccc(Nc2c(-c3ccco3)nc3cccc(C)n23)cc1 | 0 | -4 | 2 | 4 | 3
Cc1nc(NC(=O)c2cc3ccccc3o2)sc1C | -8 | 31* | -1 | 3 | -1
CN(C)/C=C/C(=O)c1nnn(C2CCCCC2)c1NC1CCCCC1 | 2 | 39* | 12 | 7 | -1
COC(=O)[C@H](CC(C)C)N(Cc1cn(Cc2ccc(C)cc2)nn1)S(=O)(=O)c1ccc(F)cc1Br | x | x | x | 3 | x
C/C(=N\N=C(/N)SC1CC(=O)N(c2cccc(Cl)c2)C1=O)c1cccs1 (centres undefined) | 16 | 40* | -9 | 29 | -5
C[C@@H]1CNCCN1c1ccc(N2CCS(=O)(=O)CC2)c(C#N)c1 | x | x | x | 1 | x
CCCC[C@H](C(=O)N(CC)c1ccccc1)[C@@H](O)c1ccc(Cl)cc1 | x | x | x | 15 | x
Cc1ccsc1/C=N/NC(=O)c1ccccn1 | 94 | 39* | 6 | 10 | 2
CC(=O)C1C2c3ccccc3OC1(C)N=c1s/c(=C/c3cn(C)nc3C)c(=O)n12 (centres undefined) | 4 | 36* | 4 | 16 | 1
COc1cccc(-c2cc(C(=O)Nc3nc4ccccc4s3)c3ccccc3n2)c1 | 99 | 33* | -3 | -12 | 4
Cc1ccc(-c2cc(C(=O)NN=Cc3cccc4ccccc34)[nH]n2)cc1C | x | x | x | 14 | x
Cc1cc(=O)oc2c3c(cc(OCC(=O)NCc4cccnc4)c12)OC(C)(C)CC3 | 2 | 22 | 7 | -207 | +
COCCCNc1oc(-c2ccccc2F)nc1C#N | 3 | 5 | 5 | -68 | +
Cc1cc(SCc2cc(=O)n3ccsc3n2)nc2ccccc12 | -1 | 15 | 2 | -2 | 0
CCN1C(=O)C(O)(CC(=O)/C=C/C=C/c2ccccc2)c2ccccc21 (centres undefined) | 2 | 41* | 4 | 13 | -1
Cc1ccc(N(C)S(=O)(=O)c2c(C)noc2/C=C/N(C)C)cc1 | -10 | 34* | -3 | 13 | 4

Screens: PubChem, several laboratories
